# From PubChem BioAssay (Tox21)
# Where “and” joins values, the source holds several entries; their conditions need not be identical. Equal entries are not always repeated. Inconclusive results are not listed. Entries that show only a call come without a potency. Some structures have more than one record in an assay (separate samples or runs), and their calls can disagree. Calls of active or inactive are those of the source. Unless noted, calls follow the shape of the dose curve; as a rule, active = well fitted curve in the direction sought with a large enough effect in the repeat runs; inconclusive = weak or mixed curves; inactive = no such curve, though single readings can be large; an effect the other way counts as inactive or inconclusive.
# How the values were obtained:
# [1] = qHTS assay to identify small molecule agonists of H2AX (AID 1224845; active = well fitted activation curve with a large enough effect in the signal ratio in the repeat runs, not every such curve was filed as active; the % refers to the signal ratio; also: potency is read from the fitted curve at half-maximal effect)
# Procedure, shortened: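 Phospho-H2AX Ser139 measured by HTRF (ex 320 nm; em 665 and 620 nm) after 24 hr antibody incubation. Compounds, 15 concentrations, 0.76% DMSO, were applied to CHO-K1 cells for 3hr at 37C before lysis.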
# [2] = qHTS assay to identify small molecule agonists of H2AX - cell viability counter screen (AID 1224847; calls by dose curve; also: nearly all actives have a fitted effect of over 30% in size; also: potency is read from the fitted curve at half-maximal effect)
# Procedure, shortened: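 Cytotoxicity counter screen in wild-type CHO-K1 cells: a 3 hr compound treatment at 37C across 15 concentrations, followed by CellTiter-Glo luminescence to gauge viable cells.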
# [3] = qHTS assay to identify small molecule antagonists of the estrogen related receptor (ERR) signaling pathway from Tox21 library (AID 1224848); also: nearly all actives have a fitted effect of over 50% in size; also: potency is read from the fitted curve at half-maximal effect
# Procedure, shortened: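 ERR cell line, 2,000 cells/well. 6 h settle, then compound (DMSO) added; 18 h at 37 C; ONE-Glo luminescence after 30 min RT.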
# [4] = qHTS assay to identify small molecule agonists of the estrogen related receptor (ERR) signaling pathway from Tox21 library (AID 1224849; calls by dose curve; also: nearly all actives have a fitted effect of over 15% in size); settings: ERR reporter cell line, ONE-Glo luciferase, 18 h
# Procedure, shortened: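 Luminescence readout (ONE-Glo, 30 min RT) after 18 h compound exposure at 37 C of NTP-supplied ERR reporter cells; cells were plated 6 h before compound addition by pin tool.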
# [5] = qHTS RealTime-Glo MT Cell Viability Assay in HepG2 cells - 24 hour (AID 1224867); also: nearly all actives have a fitted effect of over 50% in size; also: potency is read from the fitted curve at half-maximal effect
# Procedure, shortened: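 Tox21 10K library screened in qHTS format on HepG2 cells carrying RealTime-Glo reagents. Compounds were added after a 5 h preincubation, and the luminescent signal from continuous culture was measured repeatedly during 40 h treatment.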
# [6] = qHTS RealTime-Glo MT Cell Viability Assay in HEK293 cells - 32 hour (AID 1224868); also: nearly all actives have a fitted effect of over 50% in size; also: potency is read from the fitted curve at half-maximal effect
# Procedure, shortened: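 Luminescence generated by NanoLuc from substrate produced by living HEK293 cells served as the viability signal. Each value reflects the reading at its stated time point during continuous 40 h compound exposure at 37 C.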
# [7] = A CellTox Green Cytotoxicity Assay to monitor cytotoxicity in HEK293 cells - 0 hour (AID 1224869); also: nearly all actives have a fitted effect of over 50% in size; also: potency is read from the fitted curve at half-maximal effect
# Procedure, shortened: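 Read-out: fluorescence of a cell-impermeant cyanine dye staining DNA of dead cells, proportional to cytotoxicity. HEK293, 600 cells/well with reagent, compound (23 nL DMSO) added after 5 h; reads at 0, 8, 16, 24, 32, 40 h.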
# [8] = target: Thyrotropin receptor (Homo sapiens) (UniProt P16473); experiment: qHTS assay to identify small molecule agonists of the thyroid stimulating hormone receptor (TSHR) signaling pathway (AID 1224843; calls by dose curve; also: nearly all actives have a fitted effect of over 45% in size; also: potency is read from the fitted curve at half-maximal effect)
# Sequence of Thyrotropin receptor (Homo sapiens) (P16473 whole entry, looked up): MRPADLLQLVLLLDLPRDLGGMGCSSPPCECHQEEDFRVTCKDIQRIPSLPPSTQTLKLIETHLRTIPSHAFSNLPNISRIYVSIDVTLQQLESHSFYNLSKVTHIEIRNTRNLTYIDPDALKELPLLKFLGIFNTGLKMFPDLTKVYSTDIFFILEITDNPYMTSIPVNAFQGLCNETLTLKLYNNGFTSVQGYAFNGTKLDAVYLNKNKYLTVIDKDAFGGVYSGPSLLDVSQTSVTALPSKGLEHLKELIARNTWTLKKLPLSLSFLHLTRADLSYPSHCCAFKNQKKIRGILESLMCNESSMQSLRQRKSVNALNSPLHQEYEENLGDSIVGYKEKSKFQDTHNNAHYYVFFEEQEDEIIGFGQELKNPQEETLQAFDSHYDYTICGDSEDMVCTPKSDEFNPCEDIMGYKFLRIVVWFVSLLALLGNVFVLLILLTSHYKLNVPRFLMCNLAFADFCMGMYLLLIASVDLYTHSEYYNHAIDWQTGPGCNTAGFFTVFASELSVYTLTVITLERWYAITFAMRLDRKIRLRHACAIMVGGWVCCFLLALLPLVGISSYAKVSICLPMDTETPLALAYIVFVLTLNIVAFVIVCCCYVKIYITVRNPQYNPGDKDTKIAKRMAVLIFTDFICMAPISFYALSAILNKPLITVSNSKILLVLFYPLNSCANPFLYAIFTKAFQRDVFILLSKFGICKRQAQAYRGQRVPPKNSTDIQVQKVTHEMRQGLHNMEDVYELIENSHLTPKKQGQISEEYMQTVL
# Procedure, shortened: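 A cell-based cAMP HTRF format was run in TSHR-transfected HEK293 cells, 800 per well. Treatment: 30 min, room temperature. Detection: 1 h with labelled cAMP and anti-cAMP cryptate. Concentration-response over 15 points, three replicates.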
# [9] = qHTS assay to identify small molecule agonists of the hypoxia (HIF-1) signaling pathway (AID 1224846; active = well fitted activation curve with a large enough effect in the signal ratio in the repeat runs, not every such curve was filed as active; the % refers to the signal ratio)
# Procedure, shortened: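 Beta-lactamase FRET read-out (CCF4-AM substrate) from ME-180 cells carrying an HRE-driven bla reporter, after 17 hrs compound exposure at 37C/5% CO2. Cells were seeded at 2,000 per well in 0.5% dialyzed FBS medium and preincubated 5 hrs.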
# [10] = qHTS assay to identify small molecule agonists of the hypoxia (HIF-1) signaling pathway - cell viability counter screen (AID 1224844; calls by dose curve; also: nearly all actives have a fitted effect of over 50% in size; also: potency is read from the fitted curve at half-maximal effect)
# Procedure, shortened: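 CellTiter-Glo luminescence read-out, 30 min RT, taken in the same wells as the beta-lactamase HRE reporter assay; HRE-bla ME-180 cells, 0.5% dialyzed FBS, 17 hr compound treatment at 37C, 5% CO2.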
Compound,Potency [1],Potency [2],Potency [3],"activity change, positive = activation ([4]; at 42.5 µM (top of the series))",Potency [5],Potency [6],Potency [7],Potency [8],"activity change, positive = activation ([4]; at 92.4 µM (top of the series))",outcome [9],Potency [10]
C1CCC(C(CC2CCCCN2)C2CCCCC2)CC1 (centres undefined),6.95 µM (active),55.2 µM (active),29.8 µM (active),-54.8% (inactive),5.35 µM (active),10.7 µM (active),inactive,–,–,–,–
CN1[C@@H]2CC(OC(=O)[C@H](CO)c3ccccc3)C[C@H]1[C@@H]1O[C@@H]12 (some centres undefined),–,inactive,–,–,inactive,inactive,inactive,inactive,–,–,–
Nc1c(N=Nc2ccc(-c3ccc(N=Nc4cc(S(=O)(=O)O)c5ccccc5c4N)cc3)cc2)cc(S(=O)(=O)O)c2ccccc12,–,–,24.3 µM (active),–,48.9 µM (active),38.9 µM (active),inactive,–,-40.2% (inactive),–,–
COc1ccc(C(Cl)=C(c2ccc(OC)cc2)c2ccc(OC)cc2)cc1,inactive,inactive,21.6 µM (active) and 27.3 µM (active) and 26.6 µM (active),-32.5% (inactive),inactive,inactive,inactive,–,-45.8% (inactive) and -43.7% (inactive),inactive,–
C=C1CC[C@H](O)C/C1=C\C=C1/CCC[C@]2(C)[C@@H]([C@H](C)CCCC(C)C)CC[C@@H]12,–,112 µM (active),–,–,inactive,43.2 µM (active),inactive,19.2 µM (active),–,–,–
CCc1nc(N)nc(N)c1-c1ccc(Cl)cc1,22.9 µM (active),inactive and 8.98 µM (active) and 12.4 µM (active),–,–,inactive,3.52 µM (active) and 12.3 µM (active),inactive,–,–,–,inactive
O=C1OC2(c3ccccc31)c1cc(Br)c(O)c(Br)c1Oc1c2cc(Br)c(O)c1Br,–,inactive,–,–,inactive,inactive,11.1 µM (active) and 17.9 µM (active) and 23.9 µM (active),–,–,–,–
O=S1(=O)OC(c2ccc(O)cc2)(c2ccc(O)cc2)c2ccccc21,–,inactive,inactive,-3.19% (inactive),49 µM (active) and inactive,inactive,inactive,–,-32% (inactive) and -12.4% (inactive),inactive,inactive
COc1cccc(O)c1O,–,inactive,–,–,inactive,–,inactive,–,–,inactive,–
COc1ccc(OC(F)(F)F)cc1CN[C@H]1CCCN[C@H]1c1ccccc1,–,113 µM (active),–,–,54.9 µM (active),43.6 µM (active),inactive,–,–,inactive,–
CN1CCc2cccc3c2[C@H]1Cc1ccc(O)c(O)c1-3,–,inactive,24.6 µM (active) and 18.1 µM (active),-69.6% (inactive) and -53% (inactive),44.1 µM (active) and 16.3 µM (active) and 23.9 µM (active),15.7 µM (active) and 8.17 µM (active) and 23.9 µM (active),inactive,–,-66.3% (inactive),–,–
NS(=O)(=O)O,inactive,inactive,–,–,inactive,inactive,inactive,–,–,inactive,inactive
NC(=O)n1c(O)c(C(=O)c2cccs2)c2cc(Cl)ccc21,–,inactive,–,–,inactive,inactive,inactive,inactive,–,–,–
CN[C@H]1CC[C@@H](c2ccc(Cl)c(Cl)c2)c2ccccc21,–,49.2 µM (active),26.6 µM (active),-39% (inactive),23.9 µM (active),23.9 µM (active),inactive,–,–,–,–
Cc1ccc(S(=O)(=O)O)cc1,inactive,inactive,–,–,inactive,inactive,inactive,–,–,inactive,inactive
CN(C)C(=S)SC(=S)N(C)C,–,92.1 µM (active) and 31.8 µM (active),886 nM (active) and 1.09 µM (active) and 1.19 µM (active),-68.6% (inactive),1.74 µM (active) and 2.68 µM (active),1.78 µM (active) and 1.55 µM (active) and 6.74 µM (active),inactive,inactive,-79.6% (inactive) and -76.2% (inactive),–,–
CCN(Cc1c(F)cccc1Cl)c1c([N+](=O)[O-])cc(C(F)(F)F)cc1[N+](=O)[O-],inactive,–,61.1 µM (active),–,inactive,49 µM (active),inactive,–,-20.2% (inactive),inactive,21.9 µM (active)
Cc1c(C(=O)O)c(O)cc2c1C(=O)c1c(O)c([C@@H]3O[C@H](CO)[C@@H](O)[C@H](O)[C@H]3O)c(O)c(O)c1C2=O,–,55.3 µM (active) and 56.6 µM (active) and 31 µM (active),–,–,inactive,inactive,inactive,–,–,inactive,inactive
Cn1c(=O)c2c(ncn2C)n(C)c1=O,inactive,inactive,61.9 µM (active) and inactive,0.592% (inactive),inactive,inactive,inactive,–,-33.2% (inactive) and 0.518% (inactive),inactive,inactive
CN1CCC[C@H]1c1cccnc1,inactive,inactive,–,–,inactive,inactive,inactive,–,–,–,inactive
CCCCNC(=O)NS(=O)(=O)c1ccc(C)cc1,inactive,inactive,inactive,4.14% (inactive),inactive,inactive,inactive,–,-14.4% (inactive) and 0.897% (inactive),–,–
CC1(C)O[C@@H]2C[C@H]3[C@@H]4CCC5=CC(=O)C=C[C@]5(C)[C@@]4(F)[C@@H](O)C[C@]3(C)[C@]2(C(=O)CO)O1,inactive,inactive,inactive,-6.5% (inactive),inactive,inactive,inactive,–,-23.9% (inactive) and -13.8% (inactive),inactive,–
C[C@](N)(Cc1ccc(O)c(O)c1)C(=O)O,–,inactive,–,–,inactive,inactive,inactive,–,–,inactive,–
CCCCCCCCCCCCCCCC[N+](C)(C)Cc1ccccc1,inactive,117 µM (active) and 45.8 µM (active) and 49.2 µM (active),11.2 µM (active) and 11.1 µM (active) and 11.9 µM (active),-56.4% (inactive),22.6 µM (active) and 15.8 µM (active) and 10.7 µM (active),7.14 µM (active) and 11.2 µM (active) and 3.38 µM (active),inactive,–,-78.7% (inactive) and -80.7% (inactive),–,–
